# Experimental data taken from ChEMBL document CHEMBL1201862, “PubChem BioAssay data set” (2004).
# The whole screen tested about 1,500 compounds, of which about 140 (9.3%) were called active. How the calls were made is not given here. The full list was thinned out, with actives kept by preference.
# Assay: AlphaScreen signal interference with preloaded methylated product, dose response, artefact control for NSD2 inhibitor project, biochemical, cherry-picked samples (AID 1053174);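 further: actives lower the AlphaScreen signal from the preloaded product and count as artifacts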
row,Compound,AbsAC35
1,CN(C)c1ccc(CN2CC=C(c3ccc(F)cc3)CC2)cc1,15.5 µM (active)
2,CCCCN1C(=O)/C(=C/C=C/c2ccco2)C(=O)NC1=S,10.6 µM (active)
3,CCN(CC)c1ccc(CN2CC=C(c3ccc(F)cc3)CC2)cc1,15.3 µM (active)
4,CN(C)c1ccc(/C=C/c2cc[n+](C)c3ccccc23)cc1,10.6 µM (active)
5,OCC[n+]1c2ccccc2nc2ccc(N3CCOCC3)cc21,15.8 µM (active)
6,CN(c1ccc(O)cc1)c1ccc([N+](=O)[O-])c2nonc12,15.7 µM (active)
7,CCCCCCCSc1cc(OC)c(CCNC)cc1OC,14.6 µM (active)
8,N/C(=N\N=C/c1ccc(-c2ccc(O)c(C(=O)O)c2)o1)N[N+](=O)[O-],19.7 µM (active)
9,CC[n+]1c(-c2ccccc2)c2cc(N)ccc2c2ccc(N)cc21,21.9 µM (active)
